Results: PubChem BioAssay AID1376 (SRMLSC, 2008)
About 530 (0.24%) of roughly 220,000 compounds were called active. No stated cut-off is given here; in the data, active means inhibition above about 13%; inconclusive means no clear call, values can overlap the other calls; inactive means below that. This excerpt belongs to a sample that is enriched for actives. Results with a measured potency or affinity are listed apart.

Molecular target: Bifunctional protein GlmU (Mycobacterium tuberculosis (strain ATCC 25618 / H37Rv)) (UniProt P9WMN3)
Assay: inhibition of mycobacterial GlmU enzyme – biochemical, glucosamine-1-phosphate acetyltransferase (AID 1376);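 further: 0% = complete reaction with vehicle and 100% = reaction without substrate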
Details: M. tuberculosis GlmU acetyltransferase enzyme assay; hits give high values;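 tested at 30 µM in the primary screen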

Sequence of Bifunctional protein GlmU (Mycobacterium tuberculosis (strain ATCC 25618 / H37Rv)) (P9WMN3 whole entry, looked up): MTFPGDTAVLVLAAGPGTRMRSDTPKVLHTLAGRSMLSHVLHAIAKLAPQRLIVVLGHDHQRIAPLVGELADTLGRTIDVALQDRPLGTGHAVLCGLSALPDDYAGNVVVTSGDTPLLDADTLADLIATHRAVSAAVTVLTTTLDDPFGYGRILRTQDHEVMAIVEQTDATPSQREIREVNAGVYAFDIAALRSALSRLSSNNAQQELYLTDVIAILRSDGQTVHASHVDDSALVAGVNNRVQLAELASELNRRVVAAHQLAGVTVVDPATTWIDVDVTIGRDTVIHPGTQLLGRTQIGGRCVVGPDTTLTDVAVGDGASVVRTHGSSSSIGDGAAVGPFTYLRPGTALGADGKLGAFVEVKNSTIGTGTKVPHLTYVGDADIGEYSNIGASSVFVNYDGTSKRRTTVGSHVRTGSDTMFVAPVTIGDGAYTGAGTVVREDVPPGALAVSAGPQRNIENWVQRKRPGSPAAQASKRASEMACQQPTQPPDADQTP

SMILES	inhibition
O=C(/C=C/c1ccco1)c1ccc(NC(=O)C23CC4CC(CC(C4)C2)C3)cc1	-0.76% (inactive)
Cc1ccc(N(CC(=O)N/N=C/c2cc(C)n(-c3ccccc3)c2C)S(C)(=O)=O)c(C)c1	1.57% (inactive)
NS(=O)(=O)c1cccc(NC(=O)CSc2nc3ccccc3[nH]2)c1	4.49% (inactive)
COc1ccc(N=c2ssnc2Cl)cc1	5.49% (inactive)
COCCCNC(=O)C1CCN(C(=O)c2cc3sccc3n2Cc2ccc(F)cc2)CC1	1.5% (inactive)
CC(=O)Nc1ccc(NC(=O)C(Cc2ccccc2)NC(=O)C2CCCCC2)cc1 (stereo not given)	1.61% (inactive)
O=C1N=c2ccccc2=C1c1sc(Nc2ccc(O)cc2)nc1O	6.45% (inactive)
O=C(COc1cccnc1[N+](=O)[O-])Nc1ccc2c(c1)OC(F)(F)O2	3.24% (inactive)
O=C(O)Cn1cc(/C=N/NC(=O)c2cc3cc(Br)ccc3o2)c2ccccc21	-0.33% (inactive)
C=CCOc1c(CNc2cccc(C(=O)O)c2)cccc1OCC	17.6% (active)
CCOc1ccc(N(CC(=O)NCC2CCCO2)C(=O)CCC(=O)Nc2nccs2)cc1 (stereo not given)	-0.08% (inactive)
CCCCOc1ccc(C(=O)N2CCC(C)CC2)cc1	-0.91% (inactive)
CCn1ncc(/C=C2/SC(=S)NC2=O)c1C	11.3% (inactive)
CC(C)(C)C(=O)COC(=O)c1cccc(NC(=O)c2ccco2)c1	3.57% (inactive)
COC(=O)C(O)(NC(=O)OCc1ccccc1)C(F)(F)F (stereo not given)	13.5% (active)
COc1ccc(OC)c(NC(=O)c2ccccc2NC(=O)c2ccco2)c1	4.28% (inactive)
COc1ccccc1NC=C1C(=O)OC2(CCCCC2)OC1=O	13.1% (active)
Cc1ccccc1CN1[C@@H](Cc2ccccc2)COCCS1(=O)=O	-3.47% (inactive)
COc1ccccc1/C=N/NC(=O)C(=O)NCc1cccnc1	3.16% (inactive)
CCOC(=O)CSc1nc2sc(C)c(C)c2c(=O)n1C	3.47% (inactive)
CN1CCN(CC(=O)Nc2sc3c(c2C#N)CCC(C(C)(C)C)C3)CC1 (stereo not given)	2.19% (inactive)
CC12CCC(C(=O)NCc3ccccc3)(OC1=O)C2(C)C (stereo not given)	1.44% (inactive)
CC(C)NC1=C(Cl)C(=O)c2ccccc2C1=O	13.7% (active)
CCN(CC)C(=S)SCC(=O)c1ccccc1	2.19% (inactive)

SMILES	inhibition
Cc1sc2nc(CN3CCC(C)CC3)nc(Cl)c2c1C	-6.88% (inactive)
ON=Cc1cccn1-c1ccccc1	2.34% (inactive)
O=C(CN1C(=O)NC2(CCCC2)C1=O)Nc1cccc(-c2nnc3n2CCCCC3)c1	-0.57% (inactive)
CC(=O)Nc1ccc(C(=O)NNC(=O)c2cc([N+](=O)[O-])cc([N+](=O)[O-])c2)cc1	2.49% (inactive)
COc1cc(/C=C2\CC/C(=C\c3cc(OC)c(OC)c(OC)c3)C2=O)cc(OC)c1OC	-2% (inactive)
COc1cc(/C=N/N2C(=O)CSC2=S)ccc1O	-0.65% (inactive)
COc1cc(/C=N/n2c(-c3n[nH]c4c3CCC4)n[nH]c2=S)cc(OC)c1O	0.14% (inactive)
O=c1/c(=C/c2ccccc2)sc2nnc(-c3cccs3)n12	0.67% (inactive)
CC(=O)Nc1ccc(S(=O)(=O)N(C)c2ccccc2)cc1	-1.32% (inactive)
COc1ccc(C)cc1S(=O)(=O)Nc1ccc2c(c1)OCO2	3.25% (inactive)
O=C(CCC1CCCCC1)Nc1c2c(nn1-c1ccc(F)cc1)CS(=O)C2 (stereo not given)	-0.99% (inactive)
Cc1cccc(NC(=O)CN2C(=O)S/C(=C\c3ccc(O)c([N+](=O)[O-])c3)C2=O)c1	3.95% (inactive)
CC(=O)c1ccc(N2CCN(C(=S)Nc3cc(C)ccc3C)CC2)cc1	-4.28% (inactive)
COc1ccccc1NC(=O)Cn1c(CN2CCCCC2)nc2ccccc2c1=O	0.52% (inactive)
COc1ccccc1C(=O)NCCCN1CCCC1=O	-0.52% (inactive)
CC1=C(C/C(C)=C/c2ccccc2)/C(=C/CO)[C@H](O)[C@](C)(O)C12CC2	13.9% (active)
NC(=O)Nc1cccc2ccccc12	14.6% (active)
Cc1ccccc1NC(=O)CN1C(=O)S/C(=C\c2ccc(-c3cc(C(=O)O)ccc3C)o2)C1=O	19.2% (inactive)
Cc1ccc(-n2cccc2/C=C2/NC(=O)N(CC(=O)Nc3cccc(C)c3)C2=O)cc1	10.8% (inactive)
CC1=C(C(=O)OCc2ccccc2)C(c2ccsc2)NC(=O)N1C (stereo not given)	0.99% (inactive)
CNc1nc(C)nc(-n2nc(C)cc2C)n1	13.6% (active)
O=C1CN(/N=C/c2ccc([N+](=O)[O-])o2)C(=O)N1	0.61% (inactive)
Cc1nn(Cc2c(F)cccc2Cl)c(C)c1NC(=O)C1CC1	1.68% (inactive)
COc1ccc(NS(=O)(=O)c2cccc(C(=O)NNC(=O)NCCCl)c2)cc1	-0.61% (inactive)

SMILES	inhibition
COc1ccc(C(=O)Nc2ccc(N3CCCC3)cc2)cc1	13.4% (active)
Cc1cc(C)cc(C(=O)N2CCN=C2c2ccccc2)c1	13.7% (active)
Cc1cccc(-n2nc3c(c2NC(=O)CCC2CCCCC2)CS(=O)C3)c1C (stereo not given)	19.3% (active)
Cc1cccc(NC(=S)NNC(=O)c2csc3c2CCC(C)C3)c1 (stereo not given)	2.66% (inactive)
N#Cc1ccccc1CN1C(=O)S/C(=C/c2cccn2-c2cccc(C(=O)O)c2)C1=O	2.69% (inactive)
COc1ccc(S(=O)(=O)NNC(=O)c2csc(-n3nc(C)cc3C(F)(F)F)n2)cc1OC	2.2% (inactive)
O=C1Nc2ccccc2/C1=N/N=C/c1cccc(O)c1	0.15% (inactive)
CCCc1ccc(C(=O)NNC(=O)c2ccc(Cl)cc2)cc1	17.1% (active)
CSc1nc2nc3c(cn2n1)C(=O)CC(c1ccccc1)C3 (stereo not given)	2.71% (inactive)
O=C(/C=C/c1ccccc1)Oc1cccc2cccnc12	0.34% (inactive)
COc1cc(/C=N/NC(=O)c2cccnc2)ccc1OS(=O)(=O)c1cc(C)ccc1C	-3.66% (inactive)
Cc1cc(/C=c2/sc3nc4ccccc4n3c2=O)c(C)n1-c1ccccn1	6.87% (inactive)
COC(=O)Nc1ccc(S(=O)(=O)NCCCCCC(=O)O)cc1	-5.41% (inactive)
O=C1N=C(N2CCOCC2)S/C1=C1\C(=O)N(Cc2ccccc2)c2ccccc21	0.6% (inactive)
CC(C)CCN(CCC(C)C)C(=O)Cc1c(O)c2ccccc2[nH]c1=O	-2.47% (inactive)
Cc1oc2c(C)c(O)ccc2c(=O)c1-c1cnn(-c2ccccc2)c1	-1.79% (inactive)
CCN1CCN(C(=O)NCc2ccccc2)CC1	-0.69% (inactive)
CSc1ccc(C(=O)C2CCCN(Cc3cnc(SC)nc3)C2)cc1 (stereo not given)	-1.56% (inactive)
COc1cc(-c2cn[nH]c2N)cc(OC)c1OC	6.07% (inactive)
O=C(Cc1c(O)c2ccccc2[nH]c1=O)N(Cc1ccccc1)Cc1ccccc1	35% (active)
N#CC(c1nc2ccccc2nc1OCCO)S(=O)(=O)c1ccccc1 (stereo not given)	12.9% (active)
CCOC(=O)C1=C2N(C)c3ccccc3N2CCC1=O	0.79% (inactive)
Cc1ccc(-n2c(C)nc3c(cnn3-c3ccc(C)c(C)c3)c2=O)cc1C	6.8% (inactive)
O=C(NCCCN1CCOCC1)c1sc2cc(Cl)ccc2c1Cl	4.82% (inactive)

SMILES	inhibition
Cc1sc(NC(=O)c2ccco2)nc1-c1ccc2c(c1)CC(C)N2C(=O)C1CC1 (stereo not given)	3.65% (inactive)
O=C(CSc1ccccn1)N/N=C/c1cc([N+](=O)[O-])ccc1O	4.16% (inactive)
CNC(=S)N1CCN(C(=O)c2ccco2)CC1	2.06% (inactive)
CCOc1ccc(-c2cc3cc(OC)c(OC)cc3c(C)n2)cc1	-1.9% (inactive)
CC(C)CNC(C)C(=O)Nc1ccc(S(N)(=O)=O)cc1 (stereo not given)	-3.38% (inactive)
COC(=O)C1C(c2ccccc2)C=CC(c2ccccc2)C1C(=O)O (stereo not given)	2.66% (inactive)
Cc1cccc(C)c1NS(=O)(=O)c1ccc2c(c1)NC(=O)CO2	7.49% (inactive)
Cc1ccc(CNC(=O)c2ccc3c(=O)[nH]c4c(C(=O)NCC5CCCO5)sc(=S)n4c3c2)cc1 (stereo not given)	13.2% (active)
S=c1[nH]nc(-c2cccnc2)n1/N=C/C=C/c1ccco1	7.53% (inactive)
Cc1cccc(CN2C(=O)c3ccccc3Sc3ccc(C(=O)O)cc32)c1	14.3% (active)
O=C(c1nnsc1S(=O)(=O)c1ccc(Cl)cc1)N1CCOCC1	0.93% (inactive)
CC1=NN(c2ccc(C(=O)OC(C)C)cc2)C(=O)/C1=C\C=C\c1ccco1	1.04% (inactive)
Cc1ccccc1NS(=O)(=O)c1ccc2[nH]cc(C(=O)N(C)Cc3ccco3)c(=O)c2c1	29.4% (active)
CCC(c1ccccc1)c1nnc(NC(=O)c2ccco2)s1 (stereo not given)	4.36% (inactive)
O=C(O)c1cc(O)c2c(c1)C(=O)c1cc(O)cc(O)c1C2=O	13.3% (active)
Cc1oc(/N=C/c2c(O)ccc3ccccc23)c(C#N)c1C	-4.74% (inactive)
CN(c1ccccc1)c1nc(N)c([N+](=O)[O-])c(NCc2ccccc2)n1	-0.66% (inactive)
CCCCOc1ccc(C(=O)N2CC(C)OC(C)C2)cc1 (stereo not given)	6.38% (inactive)
CCOC(=O)c1oc2nc(CC(C)C)c3c(c2c1N)CCCC3	2.38% (inactive)
O=C(c1ccc2c(c1)OCO2)N1CCC2(CC1)OCCO2	5.09% (inactive)
COc1ccc(/C=N/n2c(-c3cc(C)[nH]n3)n[nH]c2=S)cc1OC	5.27% (inactive)
CCCSC1=N/C(=C\c2ccsc2)C(=O)S1	-1.15% (inactive)
CN1CCN(c2ccc([N+](=O)[O-])c(Sc3nncn3C)c2)CC1	-2.97% (inactive)
